Reference: the supplement of paper PMC6555819

Tests used:
Experiment in all cases: PBM binding z-score (relative to random genomic background probes); higher = stronger binding; sequences stand for … in GC…GCGATTGACAGCGTAGAATGAAGG
[1] = test system: FXR:RXRa (NR concentration 270 nM, RXRa partner concentration 90 nM)
In short: (§1)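 Antibodies against each partner of ligand-free nuclear receptor dimers (one per run) detected binding on custom Agilent 4×180K protein-binding microarrays after 1 h incubation. The double-stranded probes had 34-nt variable regions carrying direct-repeat seeds, single-nucleotide variants, half-site ablations and random human genomic background sequences. Binding z-scores, from regression-normalized fluorescence, use the random background probes as reference.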

[2] = test system: LXRa homodimer (NR concentration 270 nM)
In short: as §1

[3] = test system: LXRb homodimer (NR concentration 270 nM)
In short: as §1

[4] = test system: PPARg:RXRa (NR concentration 180 nM, RXRa partner concentration 90 nM)
In short: as §1

[5] = test system: PPARg:RXRa 270nM:90nM, anti-RXR (NR concentration 270 nM, RXRa partner concentration 90 nM)
In short: as §1

[6] = test system: PPARg:RXRa 30nM:10nM, anti-RXR (NR concentration 30 nM, RXRa partner concentration 10 nM)
In short: as §1

[7] = test system: PPARg:RXRa 90nM:30nM, anti-RXR (NR concentration 90 nM, RXRa partner concentration 30 nM)
In short: as §1

[8] = test system: PPARg:RXRa DBDmut IVT, anti-RXR (DBD mutation: RXRa K156A/R161A, NR concentration 270 nM, RXRa partner concentration 90 nM)
In short: as §1

[9] = test system: PPARg:RXRa IVT, anti-PPARg (NR concentration 270 nM, RXRa partner concentration 90 nM)
In short: as §1

[10] = test system: PPARg DBDmut:RXRa IVT, anti-PPARg (DBD mutation: PPARg1 K132A/R137A, NR concentration 270 nM, RXRa partner concentration 90 nM)
In short: as §1

[11] = test system: PPARg DBDmut IVT, anti-PPARg (DBD mutation: PPARg1 K132A/R137A, NR concentration 270 nM)
In short: as §1

[12] = test system: PPARg homodimer (NR concentration 180 nM)
In short: as §1

[13] = test system: PXR:RXRa (NR concentration 270 nM, RXRa partner concentration 90 nM)
In short: as §1

[14] = test system: PXR homodimer (NR concentration 270 nM)
In short: as §1

[15] = test system: RARa:RXR (NR concentration 270 nM, RXRa partner concentration 90 nM)
In short: as §1

[16] = test system: RARa homodimer (NR concentration 270 nM)
In short: as §1

[17] = test system: RARb:RXRa (NR concentration 270 nM, RXRa partner concentration 90 nM)
In short: as §1

[18] = test system: RARb homodimer (NR concentration 270 nM)
In short: as §1

[19] = test system: LXRa:RXRa (NR concentration 270 nM, RXRa partner concentration 90 nM)
In short: as §1

[20] = test system: PPARa:RXRa (NR concentration 270 nM, RXRa partner concentration 90 nM)
In short: as §1

| Sequence | PBM binding z-score [1] | PBM binding z-score [2] | PBM binding z-score [3] | PBM binding z-score [4] | PBM binding z-score [5] | PBM binding z-score [6] | PBM binding z-score [7] | PBM binding z-score [8] | PBM binding z-score [9] | PBM binding z-score [10] | PBM binding z-score [11] | PBM binding z-score [12] | PBM binding z-score [13] | PBM binding z-score [14] | PBM binding z-score [15] | PBM binding z-score [16] | PBM binding z-score [17] | PBM binding z-score [18] | PBM binding z-score [19] | PBM binding z-score [20] |
| --- | --- | --- | --- | --- | --- | --- | --- | --- | --- | --- | --- | --- | --- | --- | --- | --- | --- | --- | --- | --- |
| ACTCGGATGACAAAGGTCAGAGCTACGCCAGTGA | 3.55 | 1.58 | 0.503 | 4.68 | 5.37 | 3.76 | 5.58 | 0.169 | 2.58 | 0.403 | 0.346 | 3.31 | 3.68 | 0.135 | 4.51 | 1.18 | 4.12 | 3.9 | – | – |
| TCTTGTAGGTCAATAGAGGTTAAGAAAGTGCGCT | 4.77 | 3.93 | 1.17 | 6.67 | 5.94 | 4.32 | 5.5 | 7.07 | 7.76 | 2.66 | 2.4 | 2.69 | 5.67 | 0.719 | 4.2 | 1.13 | 4.09 | 3.81 | – | – |
| ATATGTAGTTTATCGGGTCATTCAGTTTGCGCAT | 2.53 | 3.41 | 0.952 | 1.86 | 2.34 | 0.761 | 1.64 | 2.99 | 3.77 | 1.29 | 1.84 | 1.72 | 3.46 | 7.31 | 3.03 | 1.18 | 2.26 | 2.91 | – | – |
| TCTTGTAGATCAATAGAAGTTAAGAAAGTGCGCT | 0.718 | -0.154 | 0.0744 | -5.78e-05 | 1.83 | 3.04 | 2.6 | 1.85 | 0.217 | 0.211 | 1.07 | 0.551 | 0.615 | 0.29 | 0.734 | 0.368 | 0.0854 | -0.511 | – | – |
| CGTCCAAGGTCATATGAGGTCAGTGAAGACAGAT | 7.7 | 6.17 | 2.22 | 4.87 | 5.72 | 2.34 | 4.36 | 3.46 | 3.84 | 0.668 | 0.114 | 4.65 | 7.23 | 9.26 | 6.07 | 2.7 | 5.34 | 5.47 | – | – |
| ATCTCTAGGTTAAGATAGTTCAGTGAATGCAAAT | 0.821 | 2.52 | 0.754 | 1.39 | 1.66 | 0.609 | 1.15 | 3.33 | 3.25 | 1.33 | 1.32 | 1.36 | 3.05 | 0.756 | 1.53 | 2.08 | 2.01 | 1.9 | – | – |
| ATATGTAGGTTATCGGGTCATACAGTTTGCGCAT | 3.18 | 1.45 | 1.35 | 7.64 | 6.2 | 4.38 | 5.61 | 7.63 | 7.62 | 3.33 | 1.78 | 2.48 | 3.54 | 2.74 | 4 | 1.32 | 2.75 | 3.17 | – | – |
| TAGCCTAGGTCATTCAGGGGCAAGTATAGAAAGC | 5.65 | 2.15 | 1.41 | 2.47 | 2.67 | 0.449 | 1.87 | 1.93 | 3.07 | 0.118 | 0.778 | 1.7 | 5.54 | 0.783 | 3.46 | 0.682 | 3.81 | 3.46 | – | – |
| ATATGTAGGTTAGCTGAGGTCATTCAGACTAGGC | 5.29 | 6.24 | 1.12 | 5.21 | 4.91 | 2.35 | 4.11 | 6.93 | 6.48 | 2.26 | 1.4 | 3.04 | 6.68 | 6.09 | 4.95 | 1.7 | 3.34 | 4.04 | – | – |
| GCTGCTAGTTCAACTGATGGTCAGCTAAAGCTCG | -0.0566 | -0.53 | -0.641 | -0.618 | -0.212 | -0.685 | -0.415 | -0.111 | -0.512 | -0.37 | -1.33 | -0.347 | 0.398 | -0.4 | 0.418 | -1.04 | 1.62 | 1.21 | – | – |
| GCATATAGGTAATACAAGGTCAAAGTCCGATTGT | 3.47 | 9.94 | 1.42 | 2.69 | 3.32 | 1.39 | 2.9 | 4.1 | 4.1 | 0.883 | 0.92 | 1.97 | 4.93 | 2.12 | 4.47 | 1.17 | 2.92 | 3.79 | – | – |
| TAGCCTAGGTCATGCGGGCCAATATAGTGTCGGC | 4.22 | 0.473 | -0.31 | 2.39 | 2.44 | 0.146 | 1.26 | 1.58 | 2.94 | -0.152 | -0.18 | 0.69 | 1.64 | -0.334 | 2.13 | -0.396 | 3.67 | 3.15 | – | – |
| CCTTACGGGTCACTCCAGGTTATATCATCGGAGT | 4.99 | 2.49 | 0.56 | 3.65 | 3.72 | 0.84 | 2.78 | 2.96 | 3.56 | 0.671 | -0.354 | 1.62 | 5.16 | 0.444 | 3.62 | 0.321 | 3.69 | 3.31 | – | – |
| GCTAGTTGGTCAGTAAAATGTCACACACCGGTCG | – | -0.0317 | -0.257 | 0.556 | -0.103 | -0.158 | 0.223 | 0.762 | 0.672 | 0.0763 | -0.339 | 1.21 | -0.0576 | 0.0723 | 0.0348 | 0.262 | 0.995 | 1.43 | 0.173 | -0.0403 |
